Values joined by “and” are separate entries in the source; they are usually repeats but may differ in a detail not shown here. Equal entries are not always repeated. The panel holds about 79,000 compounds, 15% with a hit somewhere; the sample as a whole holds those more often. Cut-off read from the data, not from the text of the source: active = growth inhibition above about 70%; inactive = the rest.
Assays:
[1] = NCI Yeast Anticancer Drug Screen. Data for the rad50 strain (AID 155);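 note: 0% = growth of vehicle-only cultures of the same strain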; conditions: S. cerevisiae rad50 strain growth inhibition, hits give high values; at 50.0 µM unless noted
In short: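 A DNA repair-deficient yeast mutant serves as the test organism; compound-induced growth inhibition is calculated against vehicle-treated cells.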

[2] = NCI Yeast Anticancer Drug Screen. Data for the mec2-1 strain (AID 157); conditions: S. cerevisiae mec2-1 strain, hits give high values; at 50.0 µM unless noted
In short: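 Yeast mec2-1 mutant treated with compound. Readout: growth inhibition vs vehicle controls.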

[3] = NCI Yeast Anticancer Drug Screen. Data for the sgs1 mgt1 strain (AID 161);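 note: 0% = growth of cultures given vehicle only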; conditions: S. cerevisiae sgs1 mgt1 strain, hits give high values; at 50.0 µM unless noted
In short: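 Test agents were incubated with a DNA-repair-mutant yeast strain. Growth was then read and compared against vehicle-treated controls.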

[4] = NCI Yeast Anticancer Drug Screen. Data for the cln2 rad14 strain (AID 165);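 note: 0% = growth equal to vehicle treated cultures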; conditions: S. cerevisiae cln2 rad14 strain, hits give high values; at 50.0 µM unless noted
In short: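 cln2 rad14 yeast strain; compound exposure; growth inhibition read vs vehicle controls.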

[5] = NCI Yeast Anticancer Drug Screen. Data for the bub3 strain (AID 167); conditions: S. cerevisiae bub3 mutant strain, hits give high values; at 50.0 µM unless noted
In short: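 Inhibition values come from growth of compound-treated mutant yeast normalised to vehicle-treated controls.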

[6] = NCI Yeast Anticancer Drug Screen. Data for the mlh1 rad18 strain (AID 175); conditions: S. cerevisiae mlh1 rad18 strain growth inhibition, hits give high values; at 50.0 µM unless noted
In short: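 Yeast w/ defined DNA-repair lesions; compound exposure; growth vs vehicle controls → % inhibition.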

Measured: growth inhibition

C=C1CC(C2OCOC3COCOC32)OC1=O (stereo not given)
inactive: [1] -44.1% | [2] -12.9% | [3] -14.8% | [4] -22.6% | [5] 17.2% | [6] -2.1%

CCCCOC(=O)NC(=O)c1cc2cc(Cl)ccc2oc1=O
inactive: [1] 4.65% | [2] 17.9% | [3] 13.9% | [4] 10.7% | [5] 23.1% | [6] 18.8%

Cn1cc(Cc2ccccc2)c(=O)[nH]c1=O
inactive: [1] 6.25% | [2] -4.4% | [3] 2.05% | [4] -34.6% | [5] -4.85% | [6] 7.6%

COc1cc(C2c3cc4c(cc3OC(NN=C(C)C)C2C)OCO4)cc(OC)c1O (stereo not given)
inactive: [1] 14.2% | [2] 1.7% | [3] 9.65% | [4] 4.5% | [5] 12.8% | [6] 10.9%

O=C1CCC(c2nc3ccccc3[nH]2)N1Cc1ccccc1 (stereo not given)
inactive: [1] 13.9% | [2] 2.3% | [3] 18.1% | [4] 4.35% | [5] 6.4% | [6] 18.9%

Cc1ccc(C(=O)/C=C/c2cccc3ccccc23)cc1
inactive: [1] 16.1% | [2] 3.65% | [3] 21.5% | [4] 4.25% | [5] 9.95% | [6] 3.95%

CCOC(=O)/C(C#N)=C/c1ccc(C)cc1
inactive: [1] 10.4% | [2] 15.8% | [3] 11.2% | [4] 6.15% | [5] 22.3% | [6] 22.9%

CCC12CCCNC1c1c(n(C)c3ccccc13)C(C(=O)OC)C2 (stereo not given)
inactive: [1] 36.9% | [2] -2.9% | [3] 25% | [4] 25.6% | [5] -9.05% | [6] -20.7%

OC1(c2cccnc2)c2ccccc2Oc2ccccc21
inactive: [1] -11.8% | [2] 7.25% | [3] 0.7% | [4] -28.1% | [5] -3.7% | [6] -8.2%

C=CCNC1=C(NC(C)=O)C(=O)c2ccccc2C1=O
inactive: [1] 16.1% | [2] 0.95% | [3] 4.8% | [4] -31.2% | [5] 28.6% | [6] 12.4%

O=C(CCCn1ccnc1[N+](=O)[O-])NCCn1cnc([N+](=O)[O-])n1
inactive: [1] 7% | [2] 17.2% | [3] -6.05% | [4] -6.2% | [5] -4.8% | [6] -16.1%

O=c1cc(C(F)(F)F)[nH]c2ccc(F)cc12
inactive: [1] 1.95% | [2] -10.4% | [3] 6.4% | [4] -27.6% | [5] -27% | [6] 7.55%

CCCC(C)C(C(=O)OCC)C(=O)OCC (stereo not given)
inactive: [1] 2.6% and -5.35% | [2] -14.5% and -5.6% | [3] -9.85% and 10.9% | [4] 21.5% and -17.4% | [5] -11.3% and -14% | [6] -15.3% and -7.4%

O=C(O)c1nc2ccccc2nc1C(=O)O
inactive: [1] -27.9% | [2] -7.65% | [3] -13.4% | [4] -17.6% | [5] -7.95% | [6] -3.85%

O=C1NC(=O)c2c(O)cccc21
inactive: [1] 38.5% | [2] 23.6% | [3] 21.1% | [4] 18.2% | [5] 13.4% | [6] 27.9%

OC(c1ccc(OCc2ccccc2)cc1)c1ccccn1 (stereo not given)
inactive: [1] -1.15% | [2] -0.65% | [3] -4.45% | [4] -16.4% | [5] -5.7% | [6] -0.3%

O=S(=O)(O)CCCOC1COc2ccccc2OCCOCCOc2ccccc2OC1
inactive: [1] -0.65% | [2] 1.65% | [3] -15.5% | [4] -6.45% | [5] -4.1% | [6] -7.55%

CC(C)CC(=O)/C=C\c1ccco1
inactive: [1] -15.2% | [2] -33.5% | [3] 1.05% | [4] 1.3% | [5] -10.5% | [6] -7.45%

Cc1ccc2c(ccc3nc(N)nc(N)c32)c1
inactive: [1] -0.4% | [2] 11.5% | [3] -5.55% | [4] -42.9% | [5] -47.3% | [6] -2.65%

COc1ccc(OC(C)C(=O)O)c2c(=O)ccccc12 (stereo not given)
inactive: [1] 13.9% | [2] 10.7% | [3] -5.2% | [4] 25.2% | [5] 5.7% | [6] 22.1%

Reference: PubChem BioAssay (NCI)
